Where a name gives a salt, the structure may show the parent alone.
Legend:
Experiment in all cases: Euclidean distance of Cell Painting phenotypic profile (signed KS, 77 features) to DMSO centroid (dimensionless distance); 5 or 10 uM (library dependent); higher = stronger phenotypic change vs DMSO (phenoactivity)
Conditions in all cases: 48 h
786-O = test system: 786-O
In short: (§1)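 Stained cells were imaged confocally at 20X with 9 fields per well, after 48 h of exposure to library compounds at 10 or 5 uM (set by library; 0.1% DMSO final). The cells were five cancer lines and a healthy fibroblast line. From the images, Harmony extracted 77 features, each expressed as a signed Kolmogorov-Smirnov statistic relative to same-plate vehicle wells. Phenoactivity is measured as Euclidean distance to the median vehicle profile, using plate-position-corrected, correlation-weighted profiles averaged across replicates at the top dose.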

A549 = test system: A549
In short: as §1

DU145 = test system: DU145
In short: as §1

FB = test system: FB
In short: as §1

HEPG2 = test system: HEPG2
In short: as §1

OVCAR4 = test system: OVCAR4
In short: as §1

Row | Structure (SMILES) | Euclidean distance (786-O) | Euclidean distance (A549) | Euclidean distance (DU145) | Euclidean distance (FB) | Euclidean distance (HEPG2) | Euclidean distance (OVCAR4)
1 | CC1=CC[C@@](O)(C(C)C)CC1 [Terpinen-4-ol] | 0.644 | 0.999 | 0.827 | 0.873 | 0.873 | 0.882
2 | OC(CN1CCN(c2cccc(Cl)c2)CC1)C(c1ccccc1)c1ccccc1 (configuration not stated) | 1.08 | 1.33 | 0.908 | 1.03 | 0.858 | 1.16
3 | Cc1ccc(-c2ccc(C)cn2)nc1 [Abametapir] | 1.7 | 1.07 | 0.964 | 1.34 | 1.61 | 0.964
4 | Cc1cnc(Nc2ccc(OCCN3CCCC3)cc2)nc1Nc1cccc(S(=O)(=O)NC(C)(C)C)c1 | 4.21 | 4.4 | 2.95 | 4.43 | 2.96 | 3.56
5 | O=S(=O)(O)CCSSCCS(=O)(=O)O [Dimesna] | 0.983 | 1.01 | 1.18 | 1.16 | 0.803 | 1.13
6 | CCCCC1=NC2(CCCC2)C(=O)N1Cc1ccc(-c2ccccc2-c2nnn[nH]2)cc1 [Irbesartan] | 1.03 | 0.928 | 0.351 | 0.966 | 0.777 | 1.79
7 | CCOC(=O)[C@H](CCc1ccccc1)N[C@@H](C)C(=O)N1CCC[C@H]1C(=O)O [Enalapril Maleate] | 1.04 | 0.697 | 0.694 | 0.816 | 0.78 | 1.28
8 | Cc1ccc(/C(=C\CN2CCCC2)c2ccccn2)cc1 [Triprolidine Hydrochloride] | 0.627 | 0.986 | 0.542 | 1.16 | 1.31 | 1.02
9 | CC(C)c1cc(-c2ccc(F)c3ccccc23)nc(N)n1 | 0.8 | 0.73 | 0.946 | 0.742 | 1 | 1.28
10 | CC(C)OC(=O)[C@H](C)N[P@](=O)(OC[C@H]1O[C@@H](n2ccc(=O)[nH]c2=O)[C@](C)(F)[C@@H]1O)Oc1ccccc1 [Sofosbuvir (PSI-7977. GS-7977)] | 1.34 | 0.693 | 1.07 | 0.694 | 0.59 | 1.01
11 | C1N2CN3CN1CN(C2)C3 [Methenamine] | 1.23 | 0.437 | 0.592 | 0.896 | 0.586 | 1.2
12 | CCN(C(=O)c1c(O)c2c(Cl)cccc2n(C)c1=O)c1ccccc1 [Laquinimod] | 0.923 | 0.95 | 0.863 | 0.902 | 0.638 | 1.25
13 | C#CCN[C@@H]1CCc2ccccc21 [Rasagiline Mesylate] | 1.19 | 0.608 | 0.782 | 0.686 | 1.01 | 1.18
14 | O=C(Nc1cc(C(F)(F)F)ccc1N1CCCCC1)c1ccncc1 | 0.961 | 1.47 | 0.983 | 0.794 | 0.96 | 1.67
15 | CN(CCOc1ccc(CC2SC(=O)NC2=O)cc1)c1ccccn1 (configuration not stated) [Rosiglitazone] | 1.31 | 0.979 | 0.878 | 1.79 | 0.962 | 1.14
16 | Brc1c(NC2=NCCN2)ccc2nccnc12 [Brimonidine Tartrate] | 0.514 | 0.618 | 0.478 | 0.739 | 0.644 | 0.833
17 | CC(C)[C@@H](C)/C=C/[C@@H](C)[C@H]1CC[C@H]2C3=CC=C4C[C@@H](O)CC[C@]4(C)[C@H]3CC[C@]12C [Ergosterol] | 1.2 | 1.36 | 1.1 | 0.707 | 0.946 | 1.17
18 | C#C[C@]1(O)CC[C@H]2[C@@H]3CCC4=CC(=O)CC[C@@H]4[C@H]3CC[C@@]21C [Norethindrone] | 1 | 0.864 | 0.791 | 1.2 | 0.575 | 1.29
19 | O=C(O)C(O)C(O)C(=O)O (configuration not stated) [Tartaric acid] | 0.758 | 0.688 | 0.848 | 1.25 | 0.481 | 0.632
20 | Cc1ccnc(NS(=O)(=O)c2ccc(N)cc2)n1 [Sulfamerazine] | 1.24 | 0.793 | 0.847 | 0.862 | 0.67 | 1.2
21 | CN1CCC(NC(=O)c2cc(-c3c(O)cc(O)cc3Oc3ccc([N+](=O)[O-])cc3)on2)CC1 | 2.95 | 3.28 | 3.66 | 3.37 | 5.17 | 3.04
22 | CCCc1cc(C)[nH]c(=O)c1CNC(=O)c1cc(-c2ccc(N3CCN(C(C)C)CC3)nc2)cc2c1cnn2C(C)C | 1.57 | 1.62 | 1.42 | 2.34 | 1.03 | 1.18
23 | COC(=O)CCC(=O)CN [Methyl Aminolevulinate Hydrochloride] | 1.52 | 0.774 | 0.717 | 0.88 | 0.566 | 1.34
24 | CC(C)NC(=O)COc1cccc(-c2nc(Nc3ccc4[nH]ncc4c3)c3ccccc3n2)c1 | 2.53 | 3.23 | 3.11 | 2.67 | 1.76 | 2.43

Row | Structure (SMILES) | Euclidean distance (786-O) | Euclidean distance (A549) | Euclidean distance (DU145) | Euclidean distance (FB) | Euclidean distance (HEPG2) | Euclidean distance (OVCAR4)
25 | CC(=O)c1cc([N+](=O)[O-])c(Sc2cccc(Cl)c2Cl)s1 | 0.465 | 0.706 | 0.528 | 0.668 | 0.869 | 1.26
26 | COc1ccc(C(Cl)=C(c2ccc(OC)cc2)c2ccc(OC)cc2)cc1 [Chlorotrianisene] | 1.13 | 1.23 | 0.763 | 1.08 | 1.11 | 1.04
27 | CN(C[C@@H]1COCCO1)S(=O)(=O)Nc1ccc2ccc3ncc(-c4cnn(C)c4)cc3c(=O)c2c1 | 1 | 0.895 | 1.01 | 3.07 | 0.888 | 1
28 | Cn1cc(C2=C(c3cn(CCCSC(=N)N)c4ccccc34)C(=O)NC2=O)c2ccccc21 [Ro 31-8220 Mesylate] | 2.7 | 3.02 | 2.58 | 2.92 | 3.24 | 2.82
29 | N#CCCCSC(=N)N [Kevetrin hydrochloride] | 1.5 | 0.842 | 1.04 | 0.849 | 0.473 | 0.902
30 | Cn1cc(C2=C(c3ccc(Cl)cc3Cl)C(=O)NC2=O)c2ccccc21 | 1.92 | 0.949 | 1.79 | 1.57 | 1.08 | 1.01
31 | CC(/C=C/C(=O)NO)=C\[C@@H](C)C(=O)c1ccc(N(C)C)cc1 [Trichostatin A] | 3.62 | 4.26 | 3.19 | 4.05 | 3.58 | 3.53
32 | CC[C@@H]1C(=O)OC[C@@H]1Cc1cncn1C [Pilocarpine HCl] | 1.14 | 0.624 | 0.725 | 0.78 | 0.698 | 1.49
33 | CN(C)C(=O)Nc1cccc(-c2ccc(N(C)C)cc2)c1 [Atglistatin] | 1.31 | 1.47 | 1.1 | 0.894 | 0.548 | 1.33
34 | CC[C@H]1OC(=O)C[C@@H](O)[C@H](C)[C@@H](O[C@@H]2O[C@H](C)[C@@H](O)[C@H](N(C)C)[C@H]2O)[C@@H](CCN2C[C@H](C)C[C@H](C)C2)C[C@@H](C)C(=O)/C=C/C(C)=C/[C@@H]1CO[C@@H]1O[C@H](C)[C@@H](O)[C@@H](OC)[C@H]1OC [Tilmicosin] | 0.767 | 0.579 | 0.777 | 0.841 | 1.09 | 0.801
35 | CC#CC(=O)N1CCC[C@H]1c1nc(-c2ccc(C(=O)Nc3ccccn3)cc2)c2c(N)nccn12 [Acalabrutinib (ACP-196)] | 0.929 | 0.693 | 2.19 | 1.3 | 3.25 | 1.22
36 | CCc1cccc(CC)c1NC(=O)N1Cc2[nH]nc(NC(=O)c3ccc(N4CCN(C)CC4)cc3)c2C1 | 2.54 | 2.75 | 2.46 | 3.44 | 2.47 | 2.78
37 | CC(C)NCC(O)COc1ccc(COCCOC(C)C)cc1 (configuration not stated) [Bisoprolol fumarate] | 0.611 | 0.836 | 0.523 | 0.91 | 0.467 | 1.36
38 | Nc1ccn([C@@H]2CS[C@H](CO)O2)c(=O)n1 [Lamivudine] | 0.725 | 0.508 | 0.589 | 1 | 1.07 | 0.623
39 | Cc1coc2c1C(=O)C(=O)c1c-2ccc2c1CCCC2(C)C [Tanshinone IIA] | 1.26 | 2.73 | 0.982 | 1.04 | 1.54 | 1.36
40 | C=C(C)[C@@H]1CC[C@]2(CO)CC[C@]3(C)[C@H](CC[C@@H]4[C@@]5(C)CC[C@H](O)C(C)(C)[C@@H]5CC[C@]43C)[C@@H]12 [Betulin] | 1.24 | 0.846 | 1.07 | 1.2 | 0.765 | 1.1
41 | Nc1nc(Cl)nc2c1ncn2[C@@H]1O[C@H](CO)[C@@H](O)[C@@H]1F [Clofarabine] | 3.26 | 2.36 | 2.96 | 3.41 | 3.02 | 3.09
42 | O=C1Nc2ccc(CN3C(=O)CSC3=O)cc2/C1=C/c1cc(CN2CCOCC2)c[nH]1 | 1.07 | 1.06 | 0.896 | 1.11 | 0.385 | 0.658
43 | c1ccc2[nH]c(-c3cscn3)nc2c1 [Thiabendazole] | 1.16 | 0.753 | 1.31 | 1.1 | 1.93 | 0.914
44 | O=C1OCCN1/N=C/c1ccc([N+](=O)[O-])o1 [Furazolidone] | 1.14 | 1.26 | 1.02 | 1.13 | 0.999 | 1.09
45 | CC1(COc2ccc3c(c2)ncn3-c2ccc3cccc(N4CCC(N)CC4)c3n2)COC1 | 3.62 | 3.9 | 3.27 | 3.75 | 3.6 | 3.78
46 | CNC[C@H](O)c1ccc(O)c(O)c1 [Epinephrine HCl] | 1.19 | 0.611 | 0.9 | 0.733 | 0.644 | 0.893
47 | C[C@]12C[C@H](O)[C@H]3[C@@H](CCC4=CC(=O)CC[C@@]43C)[C@@H]1CC[C@@H]2C(=O)CO [Corticosterone] | 1 | 1.47 | 1.47 | 1.15 | 0.619 | 1.04
